Reference: PubChem BioAssay AID1159580 (chemical genetic matrix, 2015)
Several values for one entry are separate records, joined by “and”; a condition that tells them apart may be missing. Equal values may be shown once. Hit rate of the full screen: of about 5,500 compounds, about 2,000 (36%) were called active. Not shown: some 18% with an inconclusive outcome. No stated cut-off is given here; in the data, active means normalized growth mostly below about 0.91 (no sharp cut-off); inconclusive means no clear call, values can overlap the other calls; inactive means mostly above about 0.92. The list shows a part of the results.

Test: chemical genetic growth profiling, strain panel (AID 1159580);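 further: tested at 20 µM; growth read once vehicle control cultures reached saturation at 30 °C; 1 = growth at the plate median or of vehicle wells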
Details: S. cerevisiae deletion strains, growth OD

Measured: normalized growth

CCN(CC)C(=O)c1cccc(C)c1
inactive: locus YAL013W, strain DEP1, stronger effect = lower value 1 | locus YAL021C, strain ccr4, stronger effect = lower value 1.03 | locus YAL026C, strain drs2, stronger effect = lower value 1.03 | locus YAL030W, strain snc1, stronger effect = lower value 1.04 | locus YBL061C, strain skt5, stronger effect = lower value 1.04 | locus YBR009C, strain hhf1, stronger effect = lower value 1.01 | locus YBR021W, strain FUR4, stronger effect = lower value 1.01 | locus YBR023C, strain chs3, stronger effect = lower value 1.03 | locus YBR171W, strain sec66, stronger effect = lower value 1.04 | locus YBR229C, strain ROT2, stronger effect = lower value 1.01 | locus YBR231C, strain swc5, stronger effect = lower value 1.05 | locus YBR279W, strain paf1, stronger effect = lower value 1.02 | locus YCL011C, strain gbp2, stronger effect = lower value 1.02 | locus YCL016C, strain dcc1, stronger effect = lower value 1.03 | locus YCL029C, strain bik1, stronger effect = lower value 0.992 | locus YCL069W, strain vba3, stronger effect = lower value 1.04 | locus YCR088W, strain abp1, stronger effect = lower value 1.04 | locus YDL005C, strain med2, stronger effect = lower value 1.03 | locus YDL035C, strain GPR1, stronger effect = lower value 1 | locus YDL040C, strain nat1, stronger effect = lower value 1.03 | locus YDL074C, strain BRE1, stronger effect = lower value 1.02 | locus YDL101C, strain DUN1, stronger effect = lower value 0.999 | locus YDL134C, strain PPH21, stronger effect = lower value 1.01 | locus YDL185W, strain tfp1, stronger effect = lower value 0.957 | locus YDL192W, strain arf1, stronger effect = lower value 0.996 | locus YDR001C, strain nth1, stronger effect = lower value 1.03 | locus YDR069C, strain doa4, stronger effect = lower value 1.02 | locus YDR101C, strain arx1, stronger effect = lower value 1 | locus YDR137W, strain rgp1, stronger effect = lower value 1.04 | locus YDR150W, strain NUM1, stronger effect = lower value 0.981 | locus YDR159W, strain sac3, stronger effect = lower value 1.05 | locus YDR162C, strain NBP2, stronger effect = lower value 0.972 | locus YDR195W, strain ref2 1.11 | locus YDR297W, strain sur2, stronger effect = lower value 1.03 | locus YDR318W, strain mcm21, stronger effect = lower value 1 | locus YDR334W, strain swr1, stronger effect = lower value 1.03 | locus YDR335W, strain msn5, stronger effect = lower value 1.03 | locus YDR388W, stronger effect = lower value 1.01 | locus YDR392W, strain spt3, stronger effect = lower value 1.05 | locus YDR502C, strain sam2, stronger effect = lower value 0.994 | locus YEL003W, strain gim4, stronger effect = lower value 1.02 | locus YEL037C, strain rad23, stronger effect = lower value 1.04 | locus YEL061C, strain CIN8 (second series), stronger effect = lower value 1.02 | locus YEL061C, strain CIN8, stronger effect = lower value 1.01 | locus YER015W, strain faa2, stronger effect = lower value 1.03 | locus YER016W, strain bim1, stronger effect = lower value 1.02 | locus YER110C, stronger effect = lower value 1.01 | locus YER111C, strain swi4, stronger effect = lower value 1.05 | locus YER155C, strain BEM2 (second series), stronger effect = lower value 1.07 | locus YER155C, strain BEM2, stronger effect = lower value 1.01 | locus YER167W, strain BCK2, stronger effect = lower value 1.03 | locus YFR010W, strain ubp6, stronger effect = lower value 1.03 | locus YGL078C, strain dbp3, stronger effect = lower value 0.997 | locus YGL086W, strain mad1, stronger effect = lower value 1 | locus YGL167C, strain pmr1, stronger effect = lower value 1.03 | locus YGL173C, strain kem1, stronger effect = lower value 1.01 | locus YGL227W, strain vid30, stronger effect = lower value 1.04 | locus YGL240W, strain doc1, stronger effect = lower value 1.03 | locus YGL248W, strain PDE1, stronger effect = lower value 1.01 | locus YGL253W, strain hxk2, stronger effect = lower value 1.02 | locus YGR078C, strain PAC10, stronger effect = lower value 0.98 | locus YGR135W, strain pre9, stronger effect = lower value 0.982 | locus YGR229C, strain SMI1, stronger effect = lower value 1.01 | locus YGR252W, strain gcn5, stronger effect = lower value 0.98 | locus YHR013C, strain ard1, stronger effect = lower value 1.1 | locus YHR027C, strain rpn1, stronger effect = lower value 1.02 | locus YHR030C, strain SLT2, stronger effect = lower value 1.01 and 0.932 | locus YHR079C, strain IRE1 (second series), stronger effect = lower value 1 | locus YHR079C, strain IRE1, stronger effect = lower value 0.977 | locus YHR094C, strain hxt1, stronger effect = lower value 0.997 | locus YHR129C, strain ARP1, stronger effect = lower value 1.02 | locus YHR142W, strain chs7, stronger effect = lower value 1.02 | locus YHR200W, strain rpn10, stronger effect = lower value 0.998 | locus YIL066C, strain RNR3, stronger effect = lower value 0.998 | locus YIL073C, strain SPO22, stronger effect = lower value 0.97 | locus YIL125W, strain kgd1, stronger effect = lower value 1 | locus YIR030C, strain dcg1, stronger effect = lower value 0.996 | locus YJL092W, strain hpr5, stronger effect = lower value 1.03 | locus YJL095W, strain BCK1 (second series), stronger effect = lower value 1.04 | locus YJL095W, strain BCK1, stronger effect = lower value 1.04 and 0.974 | locus YJL115W, strain asf1, stronger effect = lower value 1.06 | locus YJL129C, strain trk1, stronger effect = lower value 1.08 | locus YJL134W, strain LCB3, stronger effect = lower value 1 | locus YJL154C, strain vps35, stronger effect = lower value 1.03 | locus YJL164C, strain tpk1, stronger effect = lower value 1.02 | locus YJL166W, strain qcr8, stronger effect = lower value 1.02 | locus YJL168C, strain set2, stronger effect = lower value 1 | locus YJL187C, strain SWE1 (second series), stronger effect = lower value 0.994 | locus YJR043C, strain POL32, stronger effect = lower value 0.999 | locus YJR066W, strain TOR1, stronger effect = lower value 0.942 | locus YJR075W, strain HOC1, stronger effect = lower value 1.02
